tested on: Plasmodium falciparum; experiment: GSK_TCMDC: Inhibition of Plasmodium falciparum Dd2 in whole red blood cells, using parasite LDH activity as an index of growth. Test compounds present at 2uM; type: functional

Structure (SMILES)	Inhibition
Cl.Oc1ccccc1Nc1nc(NCc2ccco2)c2ccccc2n1	71%
Cc1cccc2nc(-c3ccc(-c4cccc(CN5CCN(c6ccncc6)CC5)c4)s3)[nH]c12.O=C(O)C(F)(F)F	99%
Cc1cccc2nc(-c3ccc(-c4ccc(C(=O)NCCc5cn(C)cn5)cc4)s3)[nH]c12	8%
Cc1cccc2nc(-c3ccc(-c4cccc(CN5CCC(CO)CC5)c4)s3)[nH]c12.O=C(O)C(F)(F)F	61%
Cl.O=C(C=Cc1cccc(F)c1)NC1CCC(CCN2CCc3ccc(-c4cnccn4)cc3CC2)CC1 (stereo not given)	67%

tested on: HepG2; experiment: GSK_TCMDC: Percent inhibition of human HepG2 cell line. Test compounds present at 10uM.; type: functional

Structure (SMILES)	Inhibition
CCc1cc(I)c2c(c1)C(NCCCNc1cc(=O)c3ccccc3[nH]1)CCN2.CS(=O)(=O)O (stereo not given)	19%
CC(C)Cn1c(Sc2ccc(C#N)c([N+](=O)[O-])c2)nnc1-c1ccc(N(C)C)cc1	4%
Cn1nccc1C(=O)NCCNCc1ccc(-c2ccc(-c3nc4cc(C(F)(F)F)ccc4[nH]3)s2)cc1.O=C(O)C(F)(F)F	48%
CCCCC(=O)Nc1cc(=O)[nH]c2nc(-c3ccc(Cl)cc3)nn12	1%
CCOC(=O)CN1Cc2cc(NCc3ccc4ccc5nc(C)[nH]c(=O)c5c4c3)ccc2C1=O	40%
CC(=O)Nc1csc(-c2cnc(/C=C(\C)C[C@@H]3OC[C@H](C[C@@H]4O[C@H]4[C@@H](C)[C@H](C)O)[C@@H](O)[C@H]3O)o2)c1	1%
N#Cc1cccc(C(=O)Nc2cccc(-c3ccc(CN4CCC(O)CC4)cc3)c2)c1.O=C(O)C(F)(F)F	15%
O=C(NCC1CCC(C(=O)NCc2cccc(C(F)(F)F)c2)CC1)c1ccc(O)c(-c2ccc(Cl)c(Cl)c2)c1 (stereo not given)	5%
Cc1ccc(Cc2cnc(CN3CCCCC3)c(O)c2)cc1.Cl	4%
Cl.Nc1c2c(nc3ccc(NC(=O)CCCCCc4ccccc4)cc13)CCCC2	32%
O=C(NCCN1CCC(c2ccncc2)CC1)c1ccc(Nc2nccc(Nc3ccc(Oc4ccccc4)cc3)n2)cc1	17%
CC(C)CNC(=O)c1cncc(-c2ccc(CN3CCC(N4CCCC4)CC3)cc2)c1.O=C(O)C(F)(F)F	25%
O=C(/C=C/c1ccc(Cl)c(Cl)c1)NCCCCCN1CC[C@H](NC(=O)c2sc3ccccc3c2Cl)C1	26%
COc1ccc(-c2cccc(NC(=O)c3cccc(Cl)c3)c2)cc1CN(C)CCN(C)C.O=C(O)C(F)(F)F	32%
CN(C)C(=O)c1ccc(CN(Cc2cccc(OC(C)(C)C)c2)Cc2ccc3c(c2)OCCO3)cc1	0%
CN1CCN(CCCNCc2cccc(Nc3nccc(Nc4ccc(Oc5ccccc5)cc4)n3)c2)CC1	97%
O=C(NCCCCCN1CCC(c2c[nH]c3ccccc23)CC1)Nc1ccc(I)cc1	51%
Cc1[nH]c(C)c(-c2ccc(-c3cccc(OC(F)(F)F)c3)nc2)c(=O)c1Cl	30%
CC(C)N1CCC(N(Cc2ccc(-c3ccc(C(F)(F)F)cc3)cc2)C(=O)Cn2c(CCc3cccc(F)c3F)cc(=O)c3ccccc32)CC1.O=C(O)C(O)C(O)C(=O)O	50%
COc1cc2c(cc1OC)C(C(=O)c1ccccc1)=NCC2.Cl	19%

Structure (SMILES)	Inhibition
O=C(Cc1c[nH]cn1)Nc1cccc(-c2ccc(-c3nc4cc(F)ccc4[nH]3)s2)c1	4%
COc1ccc(C(c2ccc(N(C)C)cc2)c2ccc(N(C)C)cc2)cc1	72%
O=C(Nc1ccc(F)cc1)c1cnc(N2CCN(c3ccncc3)CC2)c(Cl)c1.O=C(O)C(F)(F)F	41%
O=C(/C=C/c1ccc(Cl)c(Cl)c1)NCCCCCN1CCC(NC(=O)c2cccc(Cl)c2)CC1	12%
CCC/C=C/c1c(CNCCCNc2cc(=O)c3ccccc3[nH]2)sc(CC)c1Br.Cl	8%
COc1cc2nc(N3CCC(CNC(=O)c4ccc(-c5ccc(C(F)(F)F)cc5)cc4)CC3)nc(N)c2cc1OC	94%
COc1cc(/C=N/Nc2nc(Nc3ccccc3)nc(Nc3ccccc3)n2)ccc1OCc1ccccc1[N+](=O)[O-]	8%
CC[C@H](NC(=O)c1c(CN2CCC(N3CCCCC3)CC2)c(-c2ccccc2)nc2cc(O)ccc12)c1ccccc1	15%
Cc1cc(-c2cnc(N)c(-c3ccc(N4CCN(C)CC4)cc3)c2)cc(C)c1O	3%
Cc1nc(N)nc(N)c1OCCCOc1cccc(Cl)c1Cl.Cl	59%
COc1ccc(NC(=O)Nc2cc(C)nc3cccnc23)cc1Cn1ccnc1	12%
O=C(c1cccs1)N1CCN(c2ccc([N+](=O)[O-])c(NC3CC3)c2)CC1	0%
O=C(N[C@@H](CC1CCCCC1)C(=O)NCCN1CCCC1)c1ccc(O)c(-c2cccc(C(F)(F)F)c2)c1	0%
OCCN1CCN(c2nc(Nc3cccc(F)c3)c3cnn(-c4ccccc4)c3n2)CC1	89%
O=C(Nc1ccc(-c2nc3ccccc3[nH]2)cc1)c1ccc(N2CCOCC2)c([N+](=O)[O-])c1	47%
Cl.Oc1ccccc1Nc1nc(NCc2ccco2)c2ccccc2n1	0%
Cc1cccc2nc(-c3ccc(-c4cccc(CN5CCN(c6ccncc6)CC5)c4)s3)[nH]c12.O=C(O)C(F)(F)F	48%
Cc1cccc2nc(-c3ccc(-c4ccc(C(=O)NCCc5cn(C)cn5)cc4)s3)[nH]c12	0%
Cc1cccc2nc(-c3ccc(-c4cccc(CN5CCC(CO)CC5)c4)s3)[nH]c12.O=C(O)C(F)(F)F	20%
Cl.O=C(C=Cc1cccc(F)c1)NC1CCC(CCN2CCc3ccc(-c4cnccn4)cc3CC2)CC1 (stereo not given)	51%

Source: ChEMBL document CHEMBL1157539, “Thousands of chemical starting points for antimalarial lead identification” (Nature, 2010)
